Experimental findings from PubChem BioAssay (Tox21) are described below.

Each structure is given as a SMILES string. Results filed as inconclusive are left out. A number with no mark means an inactive call. Calls of active or inactive are those of the source. The call rests on the fitted dose curve; in most records, active means well fitted cell-killing curve with a large enough effect in the repeat runs; inconclusive means weak or mixed curves, or effect the other way; inactive means flat fitted curve, though single readings scatter.
On the % scale 0 is the no-effect control and ±100 the full control effect.

A short description of this assay: qHTS assay to identify small molecule agonists of the TGF-beta/Smad signaling pathway - cell viability counter screen (AID 1346829). Further: top concentration of the series differs between compounds; nearly all actives have a fitted effect of over 45% in size. As to conditions: SBE-bla HEK293T viability, CellTiter-Glo luminescence, 5 h; series mostly up to 76.8 µM. The text has this: National Center for Advancing Translational Sciences [NCATS]
NIH Chemical Genomics Center [NCGC]
U.S. Environmental Protection Agency [EPA]
National Institutes of Environmental Health Sciences [NIEHS]
National Toxicology Program [NTP]
U.S. Food and Drug Administration [FDA]
Transforming growth factor beta (TGF-beta) superfamily consists of a large number of structurally related dimeric proteins that act as hormones or local mediators in regulating a wide range of biological functions. This superfamily includes TGF-betas themselves, the bone morphogenetic proteins (BMPs) and the activins. These ligands induce oligomerization of serine/threonine receptor kinases and phosphorylate the cytoplasmic signaling molecules of Smad protein family. CellSensor SBE-bla HEK 293T cell line (Life Technologies, Carlsbad, CA), responsive to TGF-beta was used to screen Tox21 10K compound library for identification of agonists/antagonists of the Smad signaling pathway. This cell line contains a beta-lactamase reporter gene under control of the Smad binding element (SBE) stably integrated into HEK 293T cells. Also cytotoxicity of the compounds was tested in parallel by measuring the cell viability using CellTiter-Glo assay system in the same wells.
Tox21 Assay Protocol Summary:
SBE-bla HEK 293T cells were dispensed at 4,000/well in 6 uL of assay medium into black wall/clear-bottom 1536-well plates using a Multidrop Combi (ThermoFisher Scientific, Waltham, MA) dispenser. After the assay plates were incubated at 37 C and 5% CO2 for an overnight, 23 nL of compounds dissolved in DMSO, positive controls or DMSO only was transferred to the assay plate by a Pintool station (Kalypsys, San Diego, CA). The assay plates were incubated at 37 C and 5% CO2 for 5 hr. One uL of LiveBLAzer B/G FRET substrate (Life Technologies) was added using a Flying Reagent Dispenser (FRD, Aurora Discovery, San Diego, CA) and the plates were incubated at room temperature for 2 hr. Fluorescence intensity (405 nm excitation, 460 nm and 530 nm emissions) was measured using an Envision plate reader (PerkinElmer, Shelton, CT). For cytotoxicity read, 4 uL of CellTiter-Glo reagent (Promega Corporation, Madison, WI) was added to each well of the assay plates using FRD. After 30min incubation at room temperature, the luminescence intensity was measured using ViewLux plate reader (PerkinElmer).
In general terms: In qHTS, concentration-response curves come from the screen itself.
On to `COc1cc(C=O)ccc1OC(=O)C(C)C`, for which the compound was called inactive.
On to `F[Si-2](F)(F)(F)(F)F`, for which the outcome was inactive.
Consider `CCCCCCCCCCC`, for which the compound was classed as inactive.
Regarding `CNCc1ccccc1`, the compound was classed as inactive.
The same measure, in the same setting: then `NS(=O)(=O)c1cc2c(cc1Cl)NC(C(Cl)Cl)NS2(=O)=O` (stereo not given), with “inactive”; and `CCCCC(C)C(=O)O` (stereo not given), with “inactive”; and `CO/N=C(/C(=O)N[C@@H]1C(=O)N2C(C(=O)O)=C(Cn3nnc(C)n3)CS[C@H]12)c1csc(N)n1`, with “inactive”.
Take `COc1ccc(N=Nc2cc(C)c(N=Nc3ccc(S(=O)(=O)O)cc3)cc2OC)cc1`: the compound was called inactive.
On the same count and under the same terms, under `OC[C@@H](O)[C@H](O)[C@@H](O)[C@@H](O)CO` stands “inactive”.
On the same count and under the same terms, then `CCCCOC(=O)C(C)OC(=O)CCC` (stereo not given), with “inactive”.
With `CCCC(C)CC` (stereo not given), the call was inactive.
Still for that read-out and setting: then `CN=C(NC#N)NCCSCc1csc(N=C(N)N)n1`, with “inactive”; and `CN[C@@H]1[C@H](O)[C@H](NC)[C@H]2O[C@@]3(O)C(=O)C[C@@H](C)O[C@H]3O[C@@H]2[C@H]1O`, with “inactive”.
Turning to `Cn1c(=O)c2c(ncn2CC2OCCO2)n(C)c1=O`, the compound was classed as inactive.
Same read-out and setting: then `N#CCCOCCOCCC#N`, with “inactive”; and `NC(Cc1c[nH]c2ccccc12)C(=O)O` (stereo not given), with “inactive”.
Still for that read-out and setting: under `Cc1ccccc1N1CCN(CCc2nnc3n2CCCC3)CC1` stands “inactive”; under `CC(=O)OCCCc1ccccc1`, “inactive”.
Still for that read-out and setting: then `CN(C1CCCCC1)S(=O)(=O)c1ccccc1N`, with “inactive”; and `CCCCCC1Nc2cc(C(F)(F)F)c(S(N)(=O)=O)cc2S(=O)(=O)N1` (stereo not given), with “inactive”; and `COc1cc([N+](=O)[O-])ccc1N`, with “inactive”.
For the compound `Nc1cc(C(=O)O)ccc1Cl`, the compound was classed as inactive.
On the same count and under the same terms, under `CN(C)CCCNCCC#N` stands “inactive”; under `NS(=O)(=O)c1ccc(Cl)c(S(N)(=O)=O)c1`, “inactive”.
On the same count and under the same terms, then `CCOC(=O)CCCCCCCCC(=O)OCC`, with “inactive”.
Regarding `Cc1ccccc1C`, the outcome was inactive.
With `Nc1ccnc(=O)[nH]1`, the compound was called inactive.
Turning to `COc1ccc(/C=N/NC(=O)c2ccncc2)cc1OC`, the result was inactive.
For the compound `CCCCCCCCCCCCCCCCI`, the activity change, negative = cytotoxicity is 0.0425% [at 15.8 µM].
The same measure, in the same setting: under `O=C(O)Cc1cccc(-c2cc(CCCCCCc3ccc(O[C@H]4O[C@H](CO)[C@@H](O)[C@H](O)[C@@H]4O)c(-c4cccc(CC(=O)O)c4)c3)ccc2O[C@H]2O[C@H](CO)[C@@H](O)[C@H](O)[C@@H]2O)c1` stands 10.8% [at 0.29 µM].
In the case of `O=C(O)CCNC(=O)c1ccccc1`, the call was inactive.
Still for that read-out and setting: under `CC(C)CCCC(C)CC=O` (stereo not given) stands “inactive”; under `C1=CCC(c2ccccc2)CC1` (stereo not given), “inactive”.
Still for that read-out and setting: then `O=C(COCCOCCOCC(=O)Nc1c(I)cc(I)c(C(=O)O)c1I)Nc1c(I)cc(I)c(C(=O)O)c1I`, with “inactive”.
On the same count and under the same terms, then `CC(C)SCc1ccco1`, with “inactive”; and `CCOC(=O)C(=O)c1csc(NC=O)n1`, with “inactive”; and `O=C1NC2NC(=O)NC2N1` (stereo not given), with “inactive”.
`CCOC(=O)C(C)(C)C`: the call was inactive.
Still for that read-out and setting: under `CCCCCCCCCCCCCC(=O)OC` stands “inactive”.
On the same count and under the same terms, then `CC(=O)OCC(=O)[C@@]1(O)[C@H](OC(C)=O)C[C@H]2[C@@H]3CCC4=CC(=O)C=C[C@]4(C)[C@@]3(F)[C@@H](O)C[C@@]21C`, with “inactive”.
